# Reference: the supplement of paper PMC6555819
# What was measured:
# Assay in all cases: PBM binding z-score (relative to random genomic background probes); higher = stronger binding; sequences stand for … in GC…GCGATTGACAGCGTAGAATGAAGG
# [1] = test system: FXR:RXRa (NR concentration 270 nM, RXRa partner concentration 90 nM)
# Method in brief: (§1)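 Custom Agilent 4×180K protein-binding microarrays carried double-stranded probes, each with a 34-nt variable region. These regions held direct-repeat seeds, single-nucleotide variants, half-site ablations and random human genomic background sequences. Ligand-free nuclear receptor dimers were incubated on the arrays for 1 h, antibodies against each partner (one per run) detected binding, and scanned fluorescence was regression-normalized. Binding z-scores take the random background probes as reference.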
# [2] = test system: LXRa:RXRa (NR concentration 270 nM, RXRa partner concentration 90 nM)
# Method in brief: as §1
# [3] = test system: LXRa homodimer (NR concentration 270 nM)
# Method in brief: as §1
# [4] = test system: LXRb:RXRa (NR concentration 270 nM, RXRa partner concentration 90 nM)
# Method in brief: as §1
# [5] = test system: LXRb homodimer (NR concentration 270 nM)
# Method in brief: as §1
# [6] = test system: PPARa:RXRa (NR concentration 270 nM, RXRa partner concentration 90 nM)
# Method in brief: as §1
# [7] = test system: PPARg:RXRa (NR concentration 180 nM, RXRa partner concentration 90 nM)
# Method in brief: as §1
# [8] = test system: PPARg:RXRa 270nM:90nM, anti-RXR (NR concentration 270 nM, RXRa partner concentration 90 nM)
# Method in brief: as §1
# [9] = test system: PPARg:RXRa 30nM:10nM, anti-RXR (NR concentration 30 nM, RXRa partner concentration 10 nM)
# Method in brief: as §1
# [10] = test system: PPARg:RXRa 90nM:30nM, anti-RXR (NR concentration 90 nM, RXRa partner concentration 30 nM)
# Method in brief: as §1
# [11] = test system: PPARg:RXRa DBDmut IVT, anti-RXR (DBD mutation: RXRa K156A/R161A, NR concentration 270 nM, RXRa partner concentration 90 nM)
# Method in brief: as §1
# [12] = test system: PPARg:RXRa IVT, anti-PPARg (NR concentration 270 nM, RXRa partner concentration 90 nM)
# Method in brief: as §1
# [13] = test system: PPARg DBDmut:RXRa IVT, anti-PPARg (DBD mutation: PPARg1 K132A/R137A, NR concentration 270 nM, RXRa partner concentration 90 nM)
# Method in brief: as §1
# [14] = test system: PPARg DBDmut IVT, anti-PPARg (DBD mutation: PPARg1 K132A/R137A, NR concentration 270 nM)
# Method in brief: as §1
# [15] = test system: PPARg homodimer (NR concentration 180 nM)
# Method in brief: as §1
# [16] = test system: PXR:RXRa (NR concentration 270 nM, RXRa partner concentration 90 nM)
# Method in brief: as §1
# [17] = test system: PXR homodimer (NR concentration 270 nM)
# Method in brief: as §1
# [18] = test system: RARa:RXR (NR concentration 270 nM, RXRa partner concentration 90 nM)
# Method in brief: as §1
# [19] = test system: RARa homodimer (NR concentration 270 nM)
# Method in brief: as §1
# [20] = test system: RARb:RXRa (NR concentration 270 nM, RXRa partner concentration 90 nM)
# Method in brief: as §1
Sequence,PBM binding z-score [1],PBM binding z-score [2],PBM binding z-score [3],PBM binding z-score [4],PBM binding z-score [5],PBM binding z-score [6],PBM binding z-score [7],PBM binding z-score [8],PBM binding z-score [9],PBM binding z-score [10],PBM binding z-score [11],PBM binding z-score [12],PBM binding z-score [13],PBM binding z-score [14],PBM binding z-score [15],PBM binding z-score [16],PBM binding z-score [17],PBM binding z-score [18],PBM binding z-score [19],PBM binding z-score [20]
ACTCGCAGGCCAAGTTTGGGTCACTCAAACAAAG,0.277,0.222,-0.578,0.571,-0.644,1.39,-0.313,0.179,-0.845,-0.263,0.227,0.485,-0.206,-0.189,0.897,0.84,-0.477,1.47,-0.257,1.89
CAAACTAGGTCACCGGAAGATCAAAGTCCGCATG,4.71,3.6,0.641,2.62,0.598,5.66,9.41,7.49,5.48,7.48,8.57,9.02,7.41,5.5,6.16,2.27,0.35,3.33,1.83,4.28
GCATATAGGTACTACAAGGTGAAAGTCCGATTGT,0.689,-0.132,-0.343,0.0572,-0.233,0.972,0.697,0.784,0.264,0.566,1.67,1.24,0.887,0.583,0.651,0.2,-0.351,1.36,-0.147,0.285
CCTTACGGGTCAAGAGGTTATAGCACGACGAGCG,6.14,4.17,0.128,3.63,-0.435,5.58,5.44,5.64,2.4,4.29,2.73,3.77,0.866,0.102,2.77,3.63,0.116,5.26,0.579,4.3
AATACAGGGTCATCGTAGGCCAGAGCACGCACAG,7.49,6.27,2.28,4.72,1.31,5.79,6.53,6.08,3.29,4.98,2.92,4.29,2.99,0.869,3.33,4.96,0.778,5.48,0.827,4.21
GGACCGAGGGCAAGTTGATAGCAGAGTTTGATGG,0.721,0.322,-0.497,0.0428,-0.812,0.868,0.401,0.00699,-0.601,-0.0881,0.956,0.614,-1.14,-1.16,0.433,0.556,0.539,0.315,-0.39,2.6
ATATGTAGGTTATCGGGGCATTCAGTTTGCGCAT,1.18,1.49,0.936,2.57,1.81,3.95,5.76,5,2.48,4.06,7.24,7.25,3.45,3.12,2.07,1.72,3,1.04,1.6,1.7
AGAACGAGGTTACCAAAGATCAGGGAAACGCTTG,1.56,5.74,-0.119,2.92,-0.342,3.07,2.21,1.99,0.478,1.55,2.75,2.7,0.297,0.837,0.438,1.41,-0.605,1.66,-0.278,2.02
CCTTACGGGTCACTGACAGGTTATAGCATTTGGA,5.52,4.15,0.472,3.5,0.111,5.06,4.48,4.67,1.53,3.39,3.49,3.75,0.989,0.078,3.59,3.81,-0.141,4.92,1.13,4.02
